# Screens deposited in PubChem BioAssay by Broad Institute.
# NOMO-1 viab = STK33 inhibitor candidate reducing NOMO-1 cell viability. NOMO-1 AML viability, CellTiter-Glo luminescence, 72 h. inhibition, % (test concentration not listed). 37,000 compounds, 7.5% hits. AID 2330; in the data active means inhibition above about 80%; inconclusive means no clear call, values can overlap the other calls
# STK33 kin inh = human STK33 kinase inhibition; AID 2322; ADP-Glo luminescence, MBP substrate; Q9BYT3; 27,000 compounds, 0.44% hits; inhibition, % at 12.5 µM; in the data active means inhibition above about 20%; inconclusive means no clear call, values can overlap the other calls
# Target sequence (Q9BYT3 whole entry, looked up): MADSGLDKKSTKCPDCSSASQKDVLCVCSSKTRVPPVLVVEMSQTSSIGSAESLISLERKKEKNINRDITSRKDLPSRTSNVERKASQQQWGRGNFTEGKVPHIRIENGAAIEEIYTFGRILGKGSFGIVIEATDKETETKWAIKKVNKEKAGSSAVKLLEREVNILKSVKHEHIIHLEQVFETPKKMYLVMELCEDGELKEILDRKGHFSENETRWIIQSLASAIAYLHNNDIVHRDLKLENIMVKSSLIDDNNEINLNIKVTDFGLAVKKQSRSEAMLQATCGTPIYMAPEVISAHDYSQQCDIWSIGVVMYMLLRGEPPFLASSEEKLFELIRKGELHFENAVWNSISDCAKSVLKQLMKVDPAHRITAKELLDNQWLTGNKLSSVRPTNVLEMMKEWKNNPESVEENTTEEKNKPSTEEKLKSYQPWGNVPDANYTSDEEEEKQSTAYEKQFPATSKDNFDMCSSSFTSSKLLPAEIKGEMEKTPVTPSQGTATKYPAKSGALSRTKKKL
# PD-1 reversal = reversal of PD-1 mediated T-cell inhibition | primary human CD4 T cells, PD-L1 beads, CellTiter-Glo 96 h | activation, % (test concentration not listed) | 29,000 tested, under 10 active | AID 2316; call rule not given here;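 further: 0% = median vehicle wells and 100% = positive control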
# Active calls of the source: *; ? = inconclusive; nt = not tested or not shown. The full list was thinned out, with hits kept by preference.
SMILES,NOMO-1 viab,STK33 kin inh,PD-1 reversal
C[C@H]1CN([C@@H](C)CO)C(=O)Cc2cc(NC(=O)CCCN(C)C)ccc2O[C@@H]1CN(C)Cc1ccc(Oc2ccccc2)cc1,24.6,-8.6,nt
COc1ccc(OC)c(NC(=O)Cn2cc(C(C)=O)c3ccccc32)c1,46.3,-0.7,nt
CC1CCC(C(C)C)C(NC(=S)Nc2cccc(F)c2)C1 (stereo not drawn),121.8*,-2.5,-23.4
Cc1noc(COc2ccccc2)c1C(=O)Sc1ccc(F)cc1F,123.1*,nt,-3.4
C[C@@H]1CN([C@H](C)CO)C(=O)c2cc(NC(=O)Nc3ccc(C(F)(F)F)cc3)ccc2O[C@@H]1CN(C)Cc1ccccc1,89.2*,nt,-0.8
C[C@@H]1CN([C@H](C)CO)C(=O)Cc2cc(NC(=O)Nc3ccc(C(F)(F)F)cc3)ccc2O[C@@H]1CN(C)Cc1ccc(Cl)c(Cl)c1,79.3,0.9,nt
COC(=O)c1ccc(C(=O)OC)cc1,20.3,nt,0.7
CC1(NC(=S)Nc2ccc(O)cc2)CCS(=O)(=O)C1 (stereo not drawn),19.7,nt,-0.4
COc1ccc(NC(=O)CSc2nc3ccccc3c(=O)n2-c2ccc(C)cc2)c(OC)c1,-11.9,0.6,-0.7
O=C(Nc1sc2c(c1C(=O)NCc1ccco1)CCCC2)c1sc2ccccc2c1Cl,70.4,3.2,nt
CC1(C)CC[C@]2(C(=O)O)CC[C@]3(C)C(=CCC4[C@@]5(C)CC[C@H](O[C@@H]6O[C@H](CO)[C@@H](O)[C@H](O)[C@H]6O)C(C)(C)C5CC[C@]43C)[C@@H]2C1 (stereo partly drawn),120.3*,-8.0,-10.0
C[C@@H]1CN([C@@H](C)CO)C(=O)c2cc(NC(=O)Nc3ccccc3)ccc2O[C@@H]1CN(C)C(=O)Nc1cccc2ccccc12,67.2,nt,-5.0
O=C(Cn1c2ccccc2n2nc(-c3cccs3)nc12)c1ccc(Cl)cc1,114.7*,6.6,-14.1
O=C(Nc1ccc(OCc2nc3ccccc3s2)cc1)c1cccc(I)c1,105.5*,-1.5,nt
CCN(CC)CCOc1ccc(/C(=C(/Cl)c2ccccc2)c2ccccc2)cc1,68.5,-0.9,nt
CC(=O)OCOC(=O)CN(CC(=O)OCOC(C)=O)c1ccccc1OCCOc1ccccc1N(CC(=O)OCOC(C)=O)CC(=O)OCOC(C)=O,112.7*,0.4,nt
Nc1nc(Cl)nc2c1ncn2C1OC(CO)[C@H](O)[C@H]1F (stereo partly drawn),96.6*,-1.3,-20.4
COCc1nc2ccccc2n1CCOc1ccc(Cl)cc1Cl,32.6,-2.7,nt
COc1cc2c(cc1O)CCC1C2CC[C@@]2(C)C1CC[C@@H]2O (stereo partly drawn),97.4*,3.0,-8.7
Cc1ccc(/C(C#N)=C/c2ccc(N(C)C)cc2)cc1,115.6*,nt,-1.9
C[C@H](CO)N1C[C@H](C)[C@H](CN(C)Cc2ccc(Oc3ccccc3)cc2)Oc2ccc(NC(=O)CCCN(C)C)cc2CC1=O,10.9,-3.5,nt
C[C@@H]1CN([C@@H](C)CO)C(=O)Cc2cc(NC(=O)Nc3ccc(C(F)(F)F)cc3)ccc2O[C@@H]1CN(C)Cc1ccc(C(=O)O)cc1,4.8,-9.1,1.2
COc1ccc(S(=O)(=O)Nc2ccc3c(c2)CC(=O)N([C@H](C)CO)C[C@@H](C)[C@@H](CN(C)Cc2ccc(Oc4ccccc4)cc2)O3)cc1,116.0*,-1.4,-2.5
COc1ccc2nc(Nc3nc(CSc4ccc(Cl)cc4)cc(=O)[nH]3)nc(C)c2c1,83.7*,6.2,nt
C[C@@H]1CCCCO[C@H](CN(C)Cc2ccccc2)[C@@H](C)CN([C@H](C)CO)C(=O)c2cc(NC(=O)c3ccccc3)ccc2O1,27.0,4.8,nt
SMILES,NOMO-1 viab,STK33 kin inh,PD-1 reversal
CCN(CC)C(=O)C1Sc2nnc(-c3ccccc3)n2NC1c1ccc(C)cc1 (stereo not drawn),3.6,-0.1,-2.2
C[C@@H]1CN([C@H](C)CO)C(=O)c2cccc(NC(=O)c3ccc(-c4nccs4)cc3)c2O[C@@H]1CN(C)Cc1ccc(-c2ccccc2)cc1,60.5,nt,nt
COC(=O)c1ccccc1NC(=O)CN(c1ccc(I)cc1)S(C)(=O)=O,16.3,-0.3,1.2
C[C@H]1CN([C@@H](C)CO)C(=O)c2cc(NC(=O)Nc3ccc(C(F)(F)F)cc3)ccc2O[C@@H]1CN(C)Cc1ccc(Cl)c(Cl)c1,117.0*,-0.4,-6.3
c1ccc(OCc2nc3ccccc3n2Cc2ccccn2)cc1,27.5,-0.2,nt
CC(=O)C(C#N)C(=O)Nc1cc(Br)ccc1Br (stereo not drawn),-22.4,22.1*,nt
CC1(C)C(=O)[C@@H]2C[C@@]3(O)C4=CC(=O)O[C@@H](c5ccoc5)[C@]4(C)CCC3[C@@](C)(C2=O)[C@H]1CC(=O)O (stereo partly drawn),2.3,2.9,nt
C[C@H](CO)N1C[C@H](C)[C@H](CN(C)C)Oc2ccc(NC(=O)Nc3ccc(C(F)(F)F)cc3)cc2CC1=O,41.4,2.3,nt
COc1ccc(CN(C)C[C@@H]2Oc3ccc(NS(=O)(=O)c4ccc(OC)cc4)cc3C(=O)N([C@@H](C)CO)C[C@H]2C)cc1,14.9,nt,0.0
CN(CC(=O)Nc1ccc(Oc2ccccc2)cc1)S(=O)(=O)c1ccccc1,19.3,-2.5,-1.0
COc1ccc(OC)c(S(=O)(=O)N(C)CC(=O)N2CCOCC2)c1,-16.2,-2.2,2.9
C[C@H]1CN([C@@H](C)CO)C(=O)c2cccc(NC(=O)CCCCCC(=O)Nc3ccccc3N)c2O[C@H]1CN(C)Cc1ccc(-c2ccccc2)cc1,121.8*,nt,1.6
COc1ccc(S(=O)(=O)Nc2ccc3c(c2)CC(=O)N([C@@H](C)CO)C[C@@H](C)[C@@H](CN(C)CC2CC2)O3)cc1,6.9,0.4,1.2
CCOC(=O)c1c(O)c(O)c(C(=O)OCC)n1-c1ccc(OC)cc1,26.3,nt,-0.2
Cc1ccc(S(=O)(=O)N(C)C[C@@H]2Oc3ccc(NC(=O)Nc4ccc(C(F)(F)F)cc4)cc3CC(=O)N([C@H](C)CO)C[C@@H]2C)cc1,126.1*,2.2,-3.3
Cc1ccn2c(-c3nnco3)c(C)nc2c1,21.3,nt,0.6
COC(=O)c1cc(NC(=O)CN(c2cc(Cl)c(Cl)cc2Cl)S(C)(=O)=O)ccc1Cl,133.0*,2.0,-1.2
O=S(=O)(NCC1CCN(Cc2ccc(OCCO)cc2)CC1)c1cc(C(F)(F)F)ccc1Cl,nt,-4.2,nt
C[C@H]1CN([C@@H](C)CO)C(=O)c2cc(NS(=O)(=O)c3ccc(Cl)cc3)ccc2O[C@@H]1CN(C)Cc1ccc(Cl)c(Cl)c1,99.9*,5.3,-4.5
C[C@@H]1CN([C@H](C)CO)C(=O)c2cccc(NC(=O)NC3CCCCC3)c2O[C@H]1CN(C)Cc1ccc(C(=O)O)cc1,13.7,nt,0.7
CCc1ccc2c(c1)=C(c1[nH]c(=S)[nH]c1O)C(=O)N=2,27.2,nt,0.0
C[C@@H]1CN([C@H](C)CO)C(=O)c2cccc(NC(=O)NC3CCCCC3)c2O[C@@H]1CN(C)Cc1ccc(C(F)(F)F)cc1,29.1,nt,-0.8
COc1ccc(S(=O)(=O)Nc2ccc3c(c2)CC(=O)N([C@@H](C)CO)C[C@H](C)[C@@H](CN(C)CC2CC2)O3)cc1,-4.4,1.3,0.1
Cc1cccc(-c2nnc(SCC(=O)Nc3ccc(Br)cc3F)o2)c1,3.2,-2.4,nt
COc1ccccc1NC(=O)CSc1nnc(-c2ccccc2Cl)n1-c1ccccc1,60.7,-0.6,nt
CC(C)S(=O)(=O)c1csc(NC(=O)N2CCCCC2)c1Cl,-3.8,nt,0.5
